Experimental data reported in PubChem BioAssay (EPA / NIEHS).
Calls of active or inactive are those of the source. Rule for the calls: active = hit-call score of the fitted dose curve at least 0.9, where 1 is the maximum; inactive = score below 0.9.

Key:
[1] = read-out: Tumor necrosis factor receptor superfamily member 6 (Homo sapiens) (UniProt P25445); assay: LTEA_HepaRG_FAS: Life Technologies and Expression Analysis (LTEA) Assay for Fas cell surface death receptor (FAS) using HepaRG (AID 2283447); details: mRNA level, 48 h; actives raise or lower the signal
How it was run: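 Differentiated HepaRG cells in serum-free induction medium were exposed 48 h to 8 half-log concentrations up to 100 uM in 0.5% DMSO, in duplicate. FAS mRNA was measured by qRT-PCR normalised to ACTB, GAPDH and POLR2A; bidirectional fit versus DMSO.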

[2] = read-out: Fatty acid synthase (Homo sapiens) (UniProt P49327); assay: LTEA_HepaRG_FASN: Life Technologies and Expression Analysis (LTEA) Assay for Fatty Acid Synthase (FASN) using HepaRG (AID 2283448); details: mRNA level, 48 h; actives raise or lower the signal
How it was run: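 FASN expression changes, up or down relative to 0.5% DMSO, were measured by qRT-PCR in human HepaRG cells after 48 h treatment with chemicals at eight concentrations (half-log steps from 100 uM).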

[3] = read-out: Cyclin D2 (CCND2), CCND2 (gene 894); assay: LTEA_HepaRG_CCND2: Life Technologies and Expression Analysis (LTEA) Assay for Cyclin D2 (CCND2) using HepaRG (AID 2283449); details: mRNA level, 48 h; actives raise or lower the signal;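 note: CCND2 transcript measured by TaqMan qRT-PCR and normalised to three housekeeping genes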
How it was run: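 Chemicals in 0.5% DMSO, eight half-log concentrations from 100 uM top, were applied in duplicate for 48 h to human HepaRG cells in serum-free induction medium. CCND2 mRNA by TaqMan qRT-PCR, normalised to ACTB/GAPDH/POLR2A; bidirectional fit versus DMSO.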

[4] = read-out: Cyclin Dependent Kinase Inhibitor 1A (CDKN1A), CDKN1A (gene 1026); assay: LTEA_HepaRG_CDKN1A: Life Technologies and Expression Analysis (LTEA) Assay for Cyclin Dependent Kinase Inhibitor 1A (CDKN1A) using HepaRG (AID 2283450); details: mRNA level, 48 h; actives raise or lower the signal
How it was run: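 Read-out is CDKN1A mRNA by TaqMan qRT-PCR, normalized to three housekeeping genes and fitted in both directions against the DMSO baseline. Human HepaRG cells were treated 48 h with test chemicals up to 100 uM in half-log steps, 0.5% DMSO.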

[5] = read-out: Cyclin D1 (CCND1), CCND1 (gene 595); assay: LTEA_HepaRG_CCND1: Life Technologies and Expression Analysis (LTEA) Assay for Cyclin D1 (CCND1) using HepaRG (AID 2283451); details: mRNA level, 48 h; actives raise or lower the signal;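 for AC50: TaqMan qRT-PCR transcript level normalised to ACTB GAPDH and POLR2A housekeeping genes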
How it was run: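 HepaRG plated 48 h, medium switched to serum-free induction medium, chemicals added in duplicate (top 100 uM, half-log steps, 0.5% DMSO) for 48 h, cells lysed, RNA measured by TaqMan qRT-PCR.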

[6] = read-out: catalase (CAT), CAT (gene 847); assay: LTEA_HepaRG_CAT: Life Technologies and Expression Analysis (LTEA) Assay for catalase (CAT) using HepaRG (AID 2283452); details: mRNA level, 48 h; actives raise or lower the signal;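 for AC50: TaqMan qRT-PCR signal normalized to ACTB GAPDH and POLR2A housekeeping genes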
How it was run: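 HepaRG cells in serum-free induction medium, 0.5% DMSO vehicle, exposed 48 h in duplicate over 8 half-log concentrations from 100 uM. CAT mRNA measured by qRT-PCR, normalized to ACTB, GAPDH, POLR2A; bidirectional fit versus DMSO.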

[7] = read-out: flavin-containing dimethylaniline monooxygenases 3 (FMO3), FMO3 (gene 2328); assay: LTEA_HepaRG_FMO3: Life Technologies and Expression Analysis (LTEA) Assay for flavin-containing dimethylaniline monooxygenases 3 (FMO3) using HepaRG (AID 2283453); details: mRNA level, 48 h; actives raise or lower the signal
How it was run: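 Differentiated HepaRG cells in serum-free induction medium, exposed 48 h in duplicate to 8 half-log concentrations up to 100 uM in 0.5% DMSO. FMO3 mRNA by qRT-PCR, normalized to ACTB, GAPDH, POLR2A; bidirectional fit vs DMSO.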

[8] = read-out: Cytochrome P450 (CYP1A1), CYP1A1 (gene 1543); assay: LTEA_HepaRG_CYP1A1: Life Technologies and Expression Analysis (LTEA) Assay for Cytochrome P450 (CYP1A1) using HepaRG (AID 2283454); details: mRNA level, 48 h; actives raise or lower the signal
How it was run: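 HepaRG, 48 h post-plating switched to serum-free induction medium; 8-pt conc-response (top 100 uM, half-log, 0.5% DMSO), duplicates, 48 h. Lysis in RLT, TaqMan qRT-PCR for CYP1A1; gain or loss vs DMSO.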

[9] = read-out: CFLAR gene, CFLAR (gene 8837); assay: LTEA_HepaRG_CFLAR: Life Technologies and Expression Analysis (LTEA) Assay for CFLAR gene using HepaRG (AID 2283455); details: mRNA level, 48 h; actives raise or lower the signal
How it was run: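 Differentiated HepaRG cells in serum-free induction medium were exposed 48 h in duplicate to eight half-log concentrations up to 100 uM in 0.5% DMSO; mRNA measured by TaqMan qRT-PCR, normalized to ACTB, GAPDH, POLR2A; bidirectional fitting versus DMSO.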

[10] = read-out: Forkhead box O1 (FOXO1), FOXO1 (gene 2308); assay: LTEA_HepaRG_FOXO1: Life Technologies and Expression Analysis (LTEA) Assay for Forkhead box O1 (FOXO1) using HepaRG (AID 2283456); details: mRNA level, 48 h; actives raise or lower the signal
How it was run: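 Differentiated HepaRG cells, in serum-free induction medium with 0.5% DMSO, exposed 48 h in duplicate to 8-point half-log series from 100 uM. FOXO1 mRNA measured by TaqMan qRT-PCR, normalized to ACTB, GAPDH, POLR2A; bidirectional fit versus DMSO.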

[11] = read-out: growth arrest and DNA damage 45 (GADD45A), GADD45A (gene 1647); assay: LTEA_HepaRG_GADD45A: Life Technologies and Expression Analysis (LTEA) Assay for growth arrest and DNA damage 45 (GADD45A) using HepaRG (AID 2283458); details: mRNA level, 48 h; actives raise or lower the signal
How it was run: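 Cells plated and cultured 48 h, switched to serum-free induction medium, then dosed for 48 h (100 uM top, half-log dilutions, 0.5% DMSO). RNA was isolated and transcript measured by Fluidigm qRT-PCR.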

[12] = read-out: Forkhead box O3 (FOXO3), FOXO3 (gene 2309); assay: LTEA_HepaRG_FOXO3: Life Technologies and Expression Analysis (LTEA) Assay for Forkhead box O3 (FOXO3) using HepaRG (AID 2283459); details: mRNA level, 48 h; actives raise or lower the signal
How it was run: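 Differentiated human HepaRG cells, 48 h post-plating, exposed in duplicate for 48 h in serum-free induction medium; 8-point half-log series from 100 uM in 0.5% DMSO. FOXO3 mRNA by TaqMan qRT-PCR, normalized to ACTB/GAPDH/POLR2A; bidirectional fit versus DMSO.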

[13] = read-out: ABC Transporter (ABCB1), ABCB1 (gene 5243); assay: LTEA_HepaRG_ABCB1: Life Technologies and Expression Analysis (LTEA) Assay for ABC Transporter (ABCB1) using HepaRG (AID 2283460); details: mRNA level, 48 h; actives raise or lower the signal
How it was run: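 HepaRG cells exposed in duplicate for 48 h in serum-free induction medium to eight half-log concentrations up to 100 uM in 0.5% DMSO. ABCB1 mRNA quantified by qRT-PCR, normalised to ACTB, GAPDH and POLR2A; fitted bidirectionally versus DMSO.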

[14] = read-out: growth arrest and DNA damage 45 (GADD45B), GADD45B (gene 4616); assay: LTEA_HepaRG_GADD45B: Life Technologies and Expression Analysis (LTEA) Assay for growth arrest and DNA damage 45 (GADD45B) using HepaRG (AID 2283461); details: mRNA level, 48 h; actives raise or lower the signal
How it was run: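 HepaRG, ~100,000 cells/well, 48 h plating; serum-free induction medium; cpd 100 uM top, half-log x8, 0.5% DMSO, duplicate, 48 h; lysis in RLT, RNA isolation, qRT-PCR; norm ACTB/GAPDH/POLR2A; bidirectional fit vs DMSO.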

[15] = read-out: ABC Transporter (ABCC3), ABCC3 (gene 8714); assay: LTEA_HepaRG_ABCC3: Life Technologies and Expression Analysis (LTEA) Assay for ABC Transporter (ABCC3) using HepaRG (AID 2283462); details: mRNA level, 48 h; actives raise or lower the signal
How it was run: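 Human HepaRG, 48 h dosing, 8-pt half-log series from 100 uM, 0.5% DMSO vehicle, duplicates. ABCC3 mRNA by TaqMan qRT-PCR, housekeeping-normalized; bidirectional curve fit vs DMSO.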

[16] = read-out: ABC Transporter (ABCB11), ABCB11 (gene 8647); assay: LTEA_HepaRG_ABCB11: Life Technologies and Expression Analysis (LTEA) Assay for ABC Transporter (ABCB11) using HepaRG (AID 2283463); details: mRNA level, 48 h; actives raise or lower the signal
How it was run: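 Differentiated human HepaRG cells in serum-free induction medium, dosed in duplicate for 48 h. Eight-point half-log series from 100 uM in 0.5% DMSO; ABCB11 mRNA by qRT-PCR, normalized to ACTB, GAPDH, POLR2A, fitted bidirectionally versus DMSO.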

[17] = read-out: ABC Transporter (ABCC2), ABCC2 (gene 1244); assay: LTEA_HepaRG_ABCC2: Life Technologies and Expression Analysis (LTEA) Assay for ABC Transporter (ABCC2) using HepaRG (AID 2283464); details: mRNA level, 48 h; actives raise or lower the signal
How it was run: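 HepaRG, 48 h post-plating; serum-free induction medium; cpd 8-pt, 100 uM top, half-log, 0.5% DMSO, duplicate, 48 h. Readout: ABCC2 mRNA by qRT-PCR, norm. ACTB/GAPDH/POLR2A. Bidirectional fit vs DMSO baseline.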

[18] = read-out: Broad substrate specificity ATP-binding cassette transporter ABCG2 (Homo sapiens) (UniProt Q9UNQ0); assay: LTEA_HepaRG_ABCG2: Life Technologies and Expression Analysis (LTEA) Assay for ABC Transporter (ABCG2) using HepaRG (AID 2283465); details: mRNA level, 48 h; actives raise or lower the signal
How it was run: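 Differentiated HepaRG cells were exposed for 48 h in serum-free induction medium to 8 half-log concentrations, top 100 uM, in 0.5% DMSO. ABCG2 mRNA was measured by qRT-PCR, normalized to ACTB, GAPDH and POLR2A, with bidirectional fitting versus DMSO.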

[19] = read-out: ATP-citrate lyase (ACLY), ACLY (gene 47); assay: LTEA_HepaRG_ACLY: Life Technologies and Expression Analysis (LTEA) Assay for ATP-citrate lyase (ACLY) using HepaRG (AID 2283466); details: mRNA level, 48 h; actives raise or lower the signal
How it was run: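 Differentiated HepaRG cells exposed 48 h in serum-free induction medium to eight half-log concentrations up to 100 uM in 0.5% DMSO, duplicates. Transcript measured by Fluidigm TaqMan qRT-PCR, normalized to ACTB, GAPDH, POLR2A; bidirectional fit versus DMSO.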

[20] = CEETOX_H295R_TESTO: CeeTox H295R High-throughput Steroidogenesis Assay for Testosterone (TESTO) (AID 2283457); details: actives raise or lower the signal;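 note: cells exposed to chemicals for 48 h before medium collection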
How it was run: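 H295R, passage ≤10, 48 h dosing; media extracted with MTBE → HPLC-MS/MS for testosterone; 7-pt standard curve sets LLOQ/ULOQ; bidirectional fit vs DMSO; MTT viability same wells.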

Measured: AC50

Broad substrate specificity ATP-binding cassette transporter ABCG2 (Homo sapiens), sequence (Q9UNQ0 whole entry, looked up): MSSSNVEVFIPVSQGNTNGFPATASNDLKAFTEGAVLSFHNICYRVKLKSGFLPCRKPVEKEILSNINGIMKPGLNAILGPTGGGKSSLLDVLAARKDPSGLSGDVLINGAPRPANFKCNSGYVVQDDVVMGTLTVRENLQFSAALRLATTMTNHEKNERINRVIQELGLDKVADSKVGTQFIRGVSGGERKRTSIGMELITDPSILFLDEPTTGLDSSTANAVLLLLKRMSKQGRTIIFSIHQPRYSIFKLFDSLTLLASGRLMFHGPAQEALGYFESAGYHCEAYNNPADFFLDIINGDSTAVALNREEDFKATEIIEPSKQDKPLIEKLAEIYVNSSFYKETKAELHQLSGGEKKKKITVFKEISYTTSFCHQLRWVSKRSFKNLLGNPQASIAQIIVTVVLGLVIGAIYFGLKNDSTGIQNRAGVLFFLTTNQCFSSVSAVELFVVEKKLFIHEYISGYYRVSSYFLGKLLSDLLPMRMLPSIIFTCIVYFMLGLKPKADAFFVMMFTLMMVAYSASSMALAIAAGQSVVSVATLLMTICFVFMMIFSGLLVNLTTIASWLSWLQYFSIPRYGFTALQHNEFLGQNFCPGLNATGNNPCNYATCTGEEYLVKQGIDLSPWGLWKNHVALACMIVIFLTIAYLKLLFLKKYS
Fatty acid synthase (Homo sapiens), sequence (P49327 whole entry, looked up): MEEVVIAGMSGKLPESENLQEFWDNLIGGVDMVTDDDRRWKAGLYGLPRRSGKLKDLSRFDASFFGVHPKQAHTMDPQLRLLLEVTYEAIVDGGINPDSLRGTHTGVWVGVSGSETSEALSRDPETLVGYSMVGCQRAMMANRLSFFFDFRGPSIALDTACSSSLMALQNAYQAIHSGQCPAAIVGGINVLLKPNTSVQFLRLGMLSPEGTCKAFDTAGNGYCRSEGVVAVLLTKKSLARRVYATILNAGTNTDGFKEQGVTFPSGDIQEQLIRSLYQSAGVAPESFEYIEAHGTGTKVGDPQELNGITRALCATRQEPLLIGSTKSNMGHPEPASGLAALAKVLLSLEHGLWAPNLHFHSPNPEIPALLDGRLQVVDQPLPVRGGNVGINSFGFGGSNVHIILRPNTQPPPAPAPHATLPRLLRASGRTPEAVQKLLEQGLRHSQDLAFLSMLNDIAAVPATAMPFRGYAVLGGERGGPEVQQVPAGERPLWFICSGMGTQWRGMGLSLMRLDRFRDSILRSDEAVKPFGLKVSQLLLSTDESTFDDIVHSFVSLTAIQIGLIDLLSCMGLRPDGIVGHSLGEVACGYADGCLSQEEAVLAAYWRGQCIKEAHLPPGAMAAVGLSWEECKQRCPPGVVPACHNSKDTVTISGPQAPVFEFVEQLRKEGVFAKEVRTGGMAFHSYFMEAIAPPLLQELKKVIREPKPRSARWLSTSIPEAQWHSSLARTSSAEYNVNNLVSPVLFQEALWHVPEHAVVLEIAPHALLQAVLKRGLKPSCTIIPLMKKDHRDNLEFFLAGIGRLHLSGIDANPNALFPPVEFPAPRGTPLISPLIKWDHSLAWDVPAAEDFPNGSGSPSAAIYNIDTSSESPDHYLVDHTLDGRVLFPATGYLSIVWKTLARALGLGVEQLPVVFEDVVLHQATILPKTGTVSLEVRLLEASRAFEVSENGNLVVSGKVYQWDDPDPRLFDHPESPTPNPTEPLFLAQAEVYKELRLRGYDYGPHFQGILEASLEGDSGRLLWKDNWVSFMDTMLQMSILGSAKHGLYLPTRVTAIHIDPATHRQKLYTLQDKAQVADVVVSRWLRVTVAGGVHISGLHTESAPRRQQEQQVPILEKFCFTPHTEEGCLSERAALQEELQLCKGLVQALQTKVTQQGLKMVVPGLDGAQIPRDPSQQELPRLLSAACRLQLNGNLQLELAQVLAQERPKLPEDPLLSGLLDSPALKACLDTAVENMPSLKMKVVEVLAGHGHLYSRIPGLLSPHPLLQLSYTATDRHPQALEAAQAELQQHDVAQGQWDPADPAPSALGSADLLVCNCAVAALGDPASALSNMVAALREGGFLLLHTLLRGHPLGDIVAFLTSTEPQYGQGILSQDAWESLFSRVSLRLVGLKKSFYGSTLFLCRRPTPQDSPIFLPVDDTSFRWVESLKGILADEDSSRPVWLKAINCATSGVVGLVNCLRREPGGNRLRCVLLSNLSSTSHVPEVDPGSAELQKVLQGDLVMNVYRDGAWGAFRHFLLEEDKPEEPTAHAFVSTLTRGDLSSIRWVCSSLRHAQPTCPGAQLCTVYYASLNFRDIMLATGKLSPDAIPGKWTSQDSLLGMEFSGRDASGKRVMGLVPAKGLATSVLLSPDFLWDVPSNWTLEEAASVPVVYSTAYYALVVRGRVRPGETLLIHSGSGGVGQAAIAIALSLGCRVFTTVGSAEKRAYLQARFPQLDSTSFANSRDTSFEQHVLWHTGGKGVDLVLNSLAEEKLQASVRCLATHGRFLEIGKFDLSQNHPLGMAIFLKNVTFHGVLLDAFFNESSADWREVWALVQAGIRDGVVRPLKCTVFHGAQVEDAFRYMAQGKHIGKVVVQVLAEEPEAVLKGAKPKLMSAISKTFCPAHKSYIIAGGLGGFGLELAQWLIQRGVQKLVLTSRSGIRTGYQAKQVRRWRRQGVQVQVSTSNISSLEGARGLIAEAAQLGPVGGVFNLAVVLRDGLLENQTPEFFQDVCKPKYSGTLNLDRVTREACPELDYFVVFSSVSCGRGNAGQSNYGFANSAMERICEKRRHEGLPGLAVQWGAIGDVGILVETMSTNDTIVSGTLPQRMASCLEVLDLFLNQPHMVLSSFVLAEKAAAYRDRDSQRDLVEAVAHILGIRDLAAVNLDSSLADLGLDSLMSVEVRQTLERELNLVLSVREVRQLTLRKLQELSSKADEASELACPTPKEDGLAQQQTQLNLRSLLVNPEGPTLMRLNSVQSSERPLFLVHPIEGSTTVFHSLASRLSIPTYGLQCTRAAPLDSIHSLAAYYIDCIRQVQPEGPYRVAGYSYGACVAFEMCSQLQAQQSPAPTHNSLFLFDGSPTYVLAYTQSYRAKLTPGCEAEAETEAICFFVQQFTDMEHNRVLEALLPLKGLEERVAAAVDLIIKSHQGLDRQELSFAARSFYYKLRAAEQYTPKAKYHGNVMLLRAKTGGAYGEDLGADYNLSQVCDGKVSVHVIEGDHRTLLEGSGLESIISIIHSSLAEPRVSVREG

C=C(C)C(=O)OCCC(F)(F)C(F)(F)C(F)(F)C(F)(F)C(F)(F)C(F)(F)F
active: [8] 10.2 µM
inactive: [1] | [2] | [3] | [4] | [5] | [6] | [7] | [9] | [10] | [11] | [12] | [13] | [14] | [15] | [16] | [17] | [18] | [19]

CCCCC(CC)COC(=O)CCCCC(=O)OCc1ccccc1 (stereo unspecified)
active: [8] 50 µM
inactive: [1] | [2] | [3] | [4] | [5] | [6] | [7] | [9] | [10] | [11] | [12] | [13] | [14] | [15] | [16] | [17] | [18] | [19]

CC[C@H](c1ccc(O)cc1)[C@@H](CC)c1ccc(O)cc1
active: [1] 89.3 µM | [2] 76.2 µM | [3] 62.4 µM | [4] 89.8 µM | [5] 77 µM | [6] 78.4 µM | [7] 79.9 µM | [9] 75.7 µM | [10] 78.5 µM | [11] 77 µM | [13] 77.5 µM | [14] 66.9 µM | [17] 94.4 µM | [19] 83.9 µM
inactive: [8] | [12] | [15] | [16] | [18]

CCCOc1sc(C(=O)N2CCC(c3cc(CN)ccc3F)CC2)c(C)c1Br
inactive: [1] | [2] | [3] | [4] | [5] | [6] | [7] | [8] | [9] | [11] | [12] | [13] | [14] | [15] | [16] | [17] | [18] | [19]

c1ccc2c(c1)ccc1ccccc12
inactive: [1] | [2] | [3] | [4] | [5] | [6] | [7] | [9] | [11] | [12] | [13] | [14] | [15] | [16] | [19]
active: [20] 56.2 µM | [17] 9.92 µM | [18] 9.4 µM

CC(C)(C)CC(C)(C)c1ccc(O)c(-n2nc3ccccc3n2)c1
inactive: [1] | [3] | [4] | [5] | [6] | [9] | [10] | [11] | [12] | [14] | [15] | [16] | [19]
active: [2] 50 µM | [7] 77.6 µM | [13] 50 µM | [17] 50 µM | [18] 30.6 µM
